From PubChem BioAssay (EPA / NIEHS)
“And” between values parts separate entries of the source, which are not always exact repeats. Equal entries are not always repeated. The source holds several records for some structures; these can differ, active in one and inactive in another. The source made the active and inactive calls. The calls were made as follows: active = hit-call score of the fitted dose curve at least 0.9, where 1 is the maximum; inactive = score below 0.9.

These compounds were tested on Plasminogen activator inhibitor-1 (PAI1), SERPINE1 (gene 5054) (assay: BSK_KF3CT_PAI1: BioMAP Diversity Plus: KF3CT Assay for Plasminogen activator inhibitor-1 (PAI1) Biomarker Activity (AID 2284252)). Details: primary human keratinocytes with fibroblasts.
Protocol: BSK_KF3CT is a cell-based, multiplexed-readout assay that uses keratinocytes and foreskin fibroblasts, a human skin primary cell co-culture, with measurements taken at 24 hours after chemical dosing in a 96-well plate.BSK_KF3CT_PAI1 is an assay component measured in the BSK_KF3CT assay. It measures PAI-1 antibody related to regulation of gene expression using ELISA technology.Data from the assay component BSK_KF3CT_PAI1 was analyzed at the endpoint, BSK_KF3CT_PAI1, in the positive analysis fitting direction relative to DMSO as the negative control and baseline of activity. Using a type of binding reporter, gain or loss-of-signal activity can be used to understand protein changes. To generalize the intended target to other relatable targets, this assay endpoint is annotated to the 'cytokine' intended target family, where the subfamily is 'plasmogen activator inhibitor'.
The levels of cell surface (or secreted, indicated by the prefix "s") biomarker endpoints were measured by ELISA. Overt cytotoxicity to cells in confluent adherent cultures (all systems other than the BT system) was assessed by measuring total protein levels using sulforhodamine B (SRB) staining in parallel cultures at the time of biomarker measurements, indicated as SRB endpoints. For proliferation assays for adherent cell types, individual cell types are cultured at sub-confluence and relative cell numbers quantified by SRB staining at time points optimized for each system (48 h: 3C and CASM3C systems; 72 h: BT and HDF3CGF systems; 96 h: SAg system). SRB was performed by staining cells with 0.1% SRB after fixation with 10% TCA and reading wells at 560 nm.Viability and proliferation of PBMC (T cells) was quantified by Alamar Blue reduction for the SAg and BT systems. For PBMC viability (referred to as PBMC Cytotoxicity within the assay endpoint names), cells were plated (75,000/well in a 96-well plate) and then chemical samples added for 1 h before addition of activators, SEB and TSST-1 (20 ng/mL final concentration each). Cells were incubated for 90 h. Then, Alamar Blue (20 uL/well) (Invitrogen, Cat DAL1100) was added for 6 h, and the plates were read with a fluorescence microplate reader at 546/580 nm (excitation/emission). For PBMC proliferation, cells were plated and activated as above but incubated for only 16 h prior to addition of Alamar Blue. Plates were read after 6 h.

Structure (SMILES) | outcome | AC50
Nc1nc(N)nc(-c2ccccc2)n1 | inactive | 
Oc1ccccc1Cc1ccccc1O | inactive | 
CC(CCC(=O)O)(c1ccc(O)cc1)c1ccc(O)cc1 | inactive | 
CC(C)C(=O)OCCc1ccccc1 | inactive | 
c1ccc(Nc2cccc3ccccc23)cc1 |  | 27.4 µM (active) and 26.5 µM (active)
C[N+](C)(C)CCCNS(=O)(=O)C(F)(F)C(F)(F)C(F)(F)C(F)(F)C(F)(F)C(F)(F)C(F)(F)C(F)(F)F | inactive | 46.1 µM (active)
CCCC(C)C(=O)OCC (stereo not given) | inactive | 
CCCCCCCCCCCC(=O)N(C)CC(=O)O | inactive | 
O=C(O)C(F)(F)C(F)(F)C(F)(F)C(F)(F)C(=O)O | inactive | 
